SMILES strings stand for the structures. Where a name gives a salt, the structure may show the parent alone.

This test has as its system primary human hepatic stellate cells (donor 1). Nature of the test: ACTA2 mRNA fold change vs DMSO (normalised to PSMB2); higher = more ACTA2 expression. The conditions noted are these: 48 h. As for the experimental part: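 Secondary qRT-PCR screen in primary human HSCs (donor 1), 384-well plates, with compounds dispensed in quadruplicate and incubated for 48 h. Cells-to-CT lysates were used for multiplexed TaqMan qPCR of ACTA2 or COL1A1 with PSMB2 as reference. Fold changes versus DMSO come from a linear model (Ct_gene ~ Ct_PSMB2 + plate + chemical). A hit is defined as COL1A1 and ACTA2 FC <0.5 (FDR <0.05) with PSMB2 between 0.2 and 2.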
Turning to `CC1=NCCc2c1[nH]c1cc(O)ccc21` [Harmalol hydrochloride dihydrate] (24.4333 µM), the “ACTA2 mRNA fold change” value was determined as 0.546.
`CO[C@H]1CC[C@@H](O[C@H]2C[C@H]([C@]3(C)CC[C@]4(C[C@H](O)[C@@H](C)[C@@H]([C@@H](C)/C=C(\C)C(=O)[C@H](C)C[C@H](C)C(=O)O)O4)O3)O[C@]3(O[C@@H]([C@H]4O[C@@](O)(CO)[C@H](C)C[C@@H]4C)C[C@@H]3C)[C@@H]2C)O[C@@H]1C` [Nanchangmycin] (11.1 µM): the “ACTA2 mRNA fold change” value turned out to be 0.0291.
Turning to `O=C1C2CCN(CC2)C1(CO)CO` (90 µM), the “ACTA2 mRNA fold change” value is 0.152.
On to `C[C@]12CC[C@H](O)C[C@H]1CC[C@@H]1[C@@H]2CC[C@]2(C)[C@@H](C3=CC(=O)OC3)CC[C@]12O` [Digitoxigenin] (33.3333 µM), for which the “ACTA2 mRNA fold change” value was 0.0171.
Under `COc1ccc2c(c[n+](C)c3c4cc5c(cc4ccc23)OCO5)c1OC` (6.66667 µM) stands 0.0494; under `CN[C@@H]1C[C@H]2O[C@@](C)([C@@H]1OC)n1c3ccccc3c3c4c(c5c6ccccc6n2c5c31)C(=O)NC4` [staurosporine] (35.6667 µM), 0.667; under `O=[N+]([O-])/C=C/c1ccc2c(c1)OCO2` (3.7 µM), 0.905.
On to `C[C@H](N)Cn1ccc2cc(F)c(Cl)cc21` [Ro 60-0175 fumarate] (33.3333 µM), for which the “ACTA2 mRNA fold change” value came out at 0.532.
Turning to `C[C@@H]1O[C@@H](O[C@H]2C[C@@H](O)[C@]3(CO)[C@H]4[C@H](O)C[C@]5(C)[C@@H](C6=CC(=O)OC6)CC[C@]5(O)[C@@H]4CC[C@]3(O)C2)[C@H](O)[C@H](O)[C@H]1O` [Ouabain] (33.3333 µM), the “ACTA2 mRNA fold change” value amounted to 0.0189.
With `O=c1[nH]c2ccccc2n1C1CCN(CCCC(c2ccc(F)cc2)c2ccc(F)cc2)CC1` [Pimozide] (33.3333 µM), the “ACTA2 mRNA fold change” value is 0.0136.
As for `CC[C@H]1CN2CCc3cc(OC)c(OC)cc3[C@@H]2C[C@@H]1C[C@H]1NCCc2cc(OC)c(OC)cc21` [Emetine] (12.0333 µM), the “ACTA2 mRNA fold change” value stood at 0.0996.
As for `CCCCCCCCCCCCCC(=O)O[C@@H]1[C@@H](C)[C@@]2(O)[C@@H](C=C(CO)C[C@]3(O)C(=O)C(C)=C[C@@H]23)[C@@H]2C(C)(C)[C@]12OC(C)=O` [Phorbol 12-myristate 13-acetate] (27.0333 µM), the figure is 0.624; as for `COc1ccc2[nH]cc(C3=CCNCC3)c2c1` (33.3333 µM), 3.02; as for `O=C1/C(=C/c2ccccc2)C[C@@]2(O)[C@H]3Cc4ccc(O)c5c4[C@@]2(CCN3CC2CC2)[C@H]1O5` [BNTX maleate] (33.3333 µM), 0.275.
Under `CC1=C(O)C(=O)C=C2C1=CC=C1[C@@]2(C)CC[C@@]2(C)[C@@H]3C[C@](C)(C(=O)O)CC[C@]3(C)CC[C@]12C` [Celastrol] (3.33333 µM) stands 0.524.
Consider `CN1[C@@H]2CC[C@H]1C[C@@H](OC(c1ccc(F)cc1)c1ccc(F)cc1)C2` [3 α-Bis-(4-fluorophenyl) methoxytropane hydrochloride] (33.3333 µM), for which the “ACTA2 mRNA fold change” value amounted to 0.094.
Under `CCN(CC)CCO[C@H]1CC[C@@]2(C)C(=CC[C@@H]3[C@@H]2CC[C@]2(C)C(=O)CC[C@@H]32)C1` (33.3333 µM) stands 0.123.
Regarding `CN(C(=O)Cc1ccc(Cl)c(Cl)c1)[C@H](CN1CCCC1)c1ccccc1` [ICI-199,441 hydrochloride] (33.3333 µM), the “ACTA2 mRNA fold change” value amounted to 0.0655.
As for `Fc1cc(F)c2c(c1)[C@H]1C=CC[C@H]1C(c1cccnc1)N2` (some centres not stated) [Golgicide A] (33.3333 µM), the figure is 0.00835; as for `CCN1CCN(C(=O)Cc2ccc(Nc3ncc(F)c(Nc4ccc(C(=O)Nc5ccccc5Cl)cc4)n3)cc2)CC1` [Aurora A Inhibitor I] (33.3333 µM), 0.131; as for `CC1=C(CC/C(C)=C/CCC2=CC[C@H](C3=CC(=O)O[C@H]3O)O[C@H]2O)C(C)(C)CCC1` [Manoalide] (40 µM), 0.0669.
With `CC(C(=O)OC1CC2CCC(C1)N2C)c1ccc(Br)cc1` (configuration not stated) [PG-9 maleate] (33.3333 µM), the “ACTA2 mRNA fold change” value was 0.404.

Source of the values: the supplement of paper PMC9135407.
